IL2 activator = qHTS of IL-2 Activators. hit rate 0.065% among 360,000. activation, % (series mostly up to about 46 µM). IL-2 activation reporter assay, cell-based qHTS; stimulated with anti-CD3/CD4/CD28 beads; in transgenic mouse T cells; in the data active = activation above about 50%; inconclusive = mostly about 30% to 49%; note: 0% is about no effect
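Unstimulated transgenic mouse T cells; 60-min compound exposure; bead-based TCR/CD4/CD28 stimulation; 18 h culture, 37 degrees C; dual fluorescence (EGFP, DsRed) plate cytometry.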
miR-21 reporter = qHTS Assay for Modulators of miRNAs and/orActivators of miR-21; 340,000 tested, under 10 active; HeLa miR-21 FLuc reporter, luciferase, 48 h; AID 2288, 2010; Potency, µM (series often up to 38.3 µM), for inactives: at the top dose activity change, positive = activation, actives largely listed as activators;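 note: % of control where 0% means no effect; miR-21 action dims this reporter so a rising signal means less miR-21 action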
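HeLa cells stably expressing CMV-driven firefly luciferase with a downstream miR-21 binding sequence, endogenously expressing miR-21, were treated with titrations (up to about 40uM final) for 48 hours at 37 degree Celsius. Luciferase luminescence was read after lysis.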
A549 tox-1 = Nrf2 qHTS screen for inhibitors: counterscreen for cytotoxicity. hit rate 0.16% among 390,000. AID 504648, 2011. A549 ARE-Fluc cells, CellTiter-Fluor viability, 18-24 h. Potency, µM (top dose mostly 46 µM), for inactives: at the top dose activity change, negative = cytotoxicity, most hits filed as inhibitors; note: potency is the fitted concentration of half-maximal effect; % is set by controls: 0 for no effect and ±100 for the full control effect
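Cytotoxicity counterscreen: CellTiter-Fluor fluorescence was measured in A549 ARE_Fluc cells after 18-24 h of compound exposure in a concentration series. The subsequent BugLite luminescent read reports ARE-luciferase activity.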
Nrf2 inh = Nrf2 qHTS screen for inhibitors. hit rate 2.1% among 360,000. A549 ARE-Fluc reporter, luciferase luminescence, 18-24 h. Potency, µM (titrated, usually from 46 µM), inactives show at the top dose activity change, negative = inhibition, most hits filed as inhibitors. AID 504444, 2011; note: potency is the fitted concentration of half-maximal effect; % is set by controls: 0 for no effect and ±100 for the full control effect; nearly all actives have a fitted effect of over 60% in size
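Concentration-response testing used A549 ARE_Fluc cells at 5000 cells/well. Following an 18-24 h compound incubation, viability was read by fluorescence (Ex 405/Em 525) and luciferase output by luminescence.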
Nrf2 ARE act = qHTS of Nrf2 Activators | AREc32 ARE-luciferase reporter (MCF7-derived line), luminescence, 24 h | Potency, µM (top dose mostly 46.1 µM), for inactives: at the top dose activation, hits mostly activators | hit rate 0.31% among 410,000 | AID 624171, 2012; note: potency is the fitted concentration of half-maximal effect; % of control where 0% means no effect; nearly all actives have a fitted effect of over 65% in size
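AREc32_Fluc, 1000 cells/well, OPTI-MEM + 5% FBS, o/n 37 deg C 5% CO2; 23 nL cpd by pin tool, 24 hr; Steady-Glo 30 min RT, luminescence.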
ClpP mod = qHTS Assay for Activators of ClpP; AID 651965, 2013; purified B. subtilis ClpP, FRET peptide cleavage, 20 min; ATP-dependent Clp protease proteolytic subunit (Bacillus subtilis (strain 168)), P80244; Potency, µM (titrated, usually from 57.5 µM), for the others: at the highest dose activity change, negative = active; hit rate 1.9% among 340,000; active = well fitted falling curve with a large enough effect; inconclusive = small, poorly fitted or top-dose-only effect; inactive = no such curve, though single readings can be large or run the other way; note: potency is the fitted concentration of half-maximal effect; the source files actives as falling curves though it sought activators and does not explain the sign; nearly all actives have a fitted effect of over 65% in size
Target sequence (P80244 whole entry, looked up): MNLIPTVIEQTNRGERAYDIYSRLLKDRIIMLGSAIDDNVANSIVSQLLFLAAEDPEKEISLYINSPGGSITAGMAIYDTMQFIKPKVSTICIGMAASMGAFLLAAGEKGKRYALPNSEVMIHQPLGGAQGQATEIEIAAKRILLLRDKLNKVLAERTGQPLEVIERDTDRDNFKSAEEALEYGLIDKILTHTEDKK
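ClpP 10 microg/mL final, pH 8 Tris/KCl buffer with BSA, glycerol, Tween-20; compound pinned in; FRET-FV substrate; RT 20 min; Ex320/Em430; ΔFRET vs ADEP 5.8 microM, DMSO, no enzyme.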
FLuc enzyme inh = Nrf2 qHTS screen for inhibitors: Purified Fluc Biochemical Counterscreen for Hit Validation | Potency, µM (highest dose often 57.5 µM), for inactives: top-dose activity change, negative = inhibition, usual class: inhibitors | hit rate 4% among 1,400 | purified firefly luciferase, luminescence inhibition | AID 720522, 2013 | shares compounds with Nrf2 inh; note: potency is the fitted concentration of half-maximal effect; % is set by controls: 0 for no effect and ±100 for the full control effect; nearly all actives have a fitted effect of over 65% in size
Target sequence (P08659 whole entry, looked up): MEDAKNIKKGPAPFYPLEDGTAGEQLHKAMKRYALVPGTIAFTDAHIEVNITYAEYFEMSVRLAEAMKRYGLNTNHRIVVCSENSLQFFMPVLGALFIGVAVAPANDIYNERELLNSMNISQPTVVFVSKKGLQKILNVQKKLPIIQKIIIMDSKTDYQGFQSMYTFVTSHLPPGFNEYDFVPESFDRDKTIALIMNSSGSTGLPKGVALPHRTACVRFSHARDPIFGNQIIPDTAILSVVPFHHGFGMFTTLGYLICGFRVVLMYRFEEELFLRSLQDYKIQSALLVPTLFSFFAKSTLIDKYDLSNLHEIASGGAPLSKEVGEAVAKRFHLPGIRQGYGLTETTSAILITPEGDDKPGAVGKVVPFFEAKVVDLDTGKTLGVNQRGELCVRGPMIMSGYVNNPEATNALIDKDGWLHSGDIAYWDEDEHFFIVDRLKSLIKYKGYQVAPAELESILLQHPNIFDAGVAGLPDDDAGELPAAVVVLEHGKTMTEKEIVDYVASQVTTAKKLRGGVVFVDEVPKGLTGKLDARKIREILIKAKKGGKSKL
A549 tox-2 = Nrf2 qHTS screen for inhibitors: A549 ARE-Fluc Cytotoxicity Counterscreen for Hit Validation | AID 720523, 2013 | hit rate 2% among 1,400 | Potency, µM (doses to about 46.1 µM), for inactives: at the top dose activity change, negative = cytotoxicity, most hits filed as inhibitors | shares compounds with Nrf2 inh | A549 ARE-Fluc cells, cytotoxicity counterscreen;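 note: potency is the fitted concentration of half-maximal effect; cells exposed to compounds for 18 to 24 hours; % is set by controls: 0 for no effect and ±100 for the full control effect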
Nrf2 ARE inh = Nrf2 qHTS screen for inhibitors: Nrf2 A549 ARE-Fluc Confirmation Assay for Hit Validation; A549 ARE-firefly luciferase reporter, luminescence; hit rate 74% among 1,400; shares compounds with Nrf2 inh; Potency, µM (series often up to 46.1 µM), without a hit: at the top dose activity change, negative = inhibition, actives largely listed as inhibitors; note: potency is the fitted concentration of half-maximal effect; % is set by controls: 0 for no effect and ±100 for the full control effect; nearly all actives have a fitted effect of over 65% in size
An asterisk follows results filed as active; [ ] = remark or other dose. Most compounds without a hit are left out; they make up all but 3.7% or so of the library. Unless noted, calls come from the whole dose curve; as a rule, active = well fitted curve in the direction sought with a large enough effect; inconclusive = small, poorly fitted or top-dose-only effect, or another doubt; inactive = no such curve, though single readings can be large; an effect the other way counts as inactive or inconclusive.

Results for Cc1ccc(S(=O)(=O)N2CCc3ccccc3CC2)cc1 ?
IL2 activator: -0.9; A549 tox-1: -1.8%; Nrf2 inh: 8.2µM*; Nrf2 ARE act: 2.9%; FLuc enzyme inh: 2.8%; A549 tox-2: -1.7%; Nrf2 ARE inh: 4.11µM*

Results for COc1cccc(NC(=O)N2CCC(CN3CCOCC3)CC2)c1 ?
miR-21 reporter: -12.4%; A549 tox-1: 0.4%; Nrf2 inh: inconclusive; Nrf2 ARE act: -0.8%; ClpP mod: -1.0%

Results for COc1ccc(-n2c(SCC(=O)Nc3ccc4c(c3)OCO4)nc3c([nH]c4ccccc43)c2=O)cc1 ?
miR-21 reporter: -2.2%; A549 tox-1: -8.2%; Nrf2 ARE act: -0.3%; ClpP mod: inconclusive

How did Cc1ccc(S(=O)(=O)N2CCN(C(=O)C3CCN(c4ncnc5sc(C)c(C)c45)CC3)CC2)c(C)c1 do in these assays?
IL2 activator: -0.9; A549 tox-1: -10.3%; Nrf2 inh: 8.2µM*; Nrf2 ARE act: 0.3%; ClpP mod: -0.4%; FLuc enzyme inh: 3.4%; A549 tox-2: -13.7%; Nrf2 ARE inh: 11.6µM*

What do the screens show for `CCOc1ccc(C(=O)NCC(c2ccc3c(c2)OCO3)N2CCN(c3ccccc3F)CC2)cc1` (stereo unspecified)?
miR-21 reporter: 23.1%; A549 tox-1: -18.5%; Nrf2 ARE act: 3.5%; ClpP mod: 1.0%

How did COc1ccc(OC(C)C(=O)N2CCOCC2)cc1 (stereo unspecified) do in these assays?
IL2 activator: -0.7; miR-21 reporter: -4.3%; A549 tox-1: -11.5%; Nrf2 inh: 9.1%; Nrf2 ARE act: 0.4%; ClpP mod: -3.3%

Results for CCN1/C(=C/c2ccc3cc(C)ccc3[n+]2CC)Sc2ccccc21 ?
IL2 activator: 90.4*; miR-21 reporter: inconclusive; A549 tox-1: inconclusive; Nrf2 inh: 0.731µM*; Nrf2 ARE act: -3.2%; ClpP mod: 0.0%; FLuc enzyme inh: -1.6%; A549 tox-2: 5.8µM*

Results for COc1cc2c(NC3CCN(C)CC3)nc(N3CCCN(C)CC3)nc2cc1OCCCCC(N)=O ?
ClpP mod: 4.5%

How did COC(=O)c1c(N)n(-c2ccc(NC(C)=O)cc2)c2nc3ccccc3nc12 do in these assays?
IL2 activator: 0.8; miR-21 reporter: 0.1%; A549 tox-1: -3.0%; Nrf2 ARE act: -0.5%; ClpP mod: inconclusive

How did COc1ccc(NS(=O)(=O)c2ccc(-n3cccn3)cc2)cc1OC do in these assays?
miR-21 reporter: 17.1%; A549 tox-1: -2.6%; Nrf2 ARE act: -0.5%; ClpP mod: -1.9%

How did COc1cc2c(NC3CCN(C(C)C)CC3)nc(N3CCCN(C)CC3)nc2cc1OCCCN(C)C do in these assays?
ClpP mod: 4.8%; FLuc enzyme inh: -1.5%; A549 tox-2: inconclusive; Nrf2 ARE inh: 1.64µM*

Results for CC(=O)N1CCc2c(sc3nc(SCC(C)C)n(-c4ccc(C)c(Cl)c4)c(=O)c23)C1 ?
miR-21 reporter: 26.5%; A549 tox-1: -7.5%; Nrf2 inh: -13.6%[9.27 µM]; Nrf2 ARE act: 5.5%; ClpP mod: 3.6%

What do the screens show for `CC(=O)Nc1ccc(NS(=O)(=O)c2c(C(=O)N3CCC(C)CC3)c(C)n(C)c2C)cc1`?
miR-21 reporter: 0.4%; A549 tox-1: -13.0%; Nrf2 ARE act: -0.2%; ClpP mod: -3.5%

Results for Fc1ccc(CNc2ncnc3onc(-c4ccc(F)cc4)c23)cc1 ?
miR-21 reporter: 4.1%; A549 tox-1: 7.1%; Nrf2 inh: -24.5%; Nrf2 ARE act: -0.9%; ClpP mod: 5.1%

Results for Cc1nnsc1C(=O)NC1CCCc2c1cnn2-c1ccc(C(C)(C)C)cc1 (stereo unspecified) ?
IL2 activator: -4.8; miR-21 reporter: 23.2%; A549 tox-1: inconclusive; Nrf2 inh: 2.06µM*; Nrf2 ARE act: -0.6%; ClpP mod: 1.1%; FLuc enzyme inh: inconclusive; A549 tox-2: -12.8%

What do the screens show for `O=C(NNc1ccnc2cc(Cl)ccc12)C1CCCCC1`?
IL2 activator: 5.2; miR-21 reporter: 16.6%; A549 tox-1: -17.3%; Nrf2 inh: 3.26µM*; Nrf2 ARE act: 0.6%; ClpP mod: 0.0%; FLuc enzyme inh: inconclusive; A549 tox-2: -13.1%; Nrf2 ARE inh: 2.59µM*

How did COc1ccc(CNc2ncnc3onc(C)c23)cc1 do in these assays?
miR-21 reporter: 14.9%; A549 tox-1: 1.8%; Nrf2 inh: 4.11µM*; Nrf2 ARE act: -0.3%; ClpP mod: 0.9%; FLuc enzyme inh: -1.4%; A549 tox-2: 0.7%; Nrf2 ARE inh: inconclusive

What do the screens show for `Cc1cc(C)cc(NC(=O)C(=O)NCC(c2cccnc2)N2CCN(c3ccccc3)CC2)c1` (stereo unspecified)?
miR-21 reporter: -3.3%; A549 tox-1: 1.1%; Nrf2 inh: -7.9%; Nrf2 ARE act: 0.7%; ClpP mod: -1.3%

How did O=C(c1ccc2ncsc2c1)N1CCN(c2ccccc2Cl)CC1 do in these assays?
IL2 activator: -1.1; miR-21 reporter: -15.6%; A549 tox-1: 7.0%; Nrf2 inh: 2.7%; Nrf2 ARE act: 2.2%; ClpP mod: -7.1%

Results for O=C(NNC(=O)c1ccc2c(c1)OCO2)NC12CC3CC(CC(C3)C1)C2 ?
IL2 activator: -0.6; miR-21 reporter: -18.1%; A549 tox-1: 0.6%; Nrf2 inh: -0.7%; Nrf2 ARE act: -0.7%; ClpP mod: -2.1%

Screening results (PubChem BioAssay)
